In PubChem BioAssay (EPA / NIEHS):
Calls of active or inactive are those of the source. How the source made its calls: active means hit-call score of the fitted dose curve at least 0.9, where 1 is the maximum; inactive means score below 0.9.

Key:
[1] = ATG_CRE_CIS: Attagene CIS-FACTORIAL HepG2 Assay for human cAMP Responsive Element (CRE) binding protein 3 (AID 2282926); conditions: HepG2 CRE cis-reporter, Attagene multiplexed mRNA; actives raise or lower the signal
Method in brief: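 Liver-derived HepG2, transfected with a CRE-containing reporter panel, exposed 24 h; transcript levels sized and quantified by capillary electrophoresis of labelled amplicons; signal changes either way referenced to vehicle.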

[2] = target: CCAAT/enhancer-binding protein beta (Homo sapiens) (UniProt P17676); experiment: ATG_C_EBP_CIS: Attagene CIS-FACTORIAL HepG2 Assay for human CCAAT/Enhancer Binding Protein (C/EBP) beta (AID 2282927); conditions: HepG2 Attagene cis-factorial transcription factor reporter; actives raise or lower the signal
CCAAT/enhancer-binding protein beta (Homo sapiens), sequence (P17676 whole entry, looked up): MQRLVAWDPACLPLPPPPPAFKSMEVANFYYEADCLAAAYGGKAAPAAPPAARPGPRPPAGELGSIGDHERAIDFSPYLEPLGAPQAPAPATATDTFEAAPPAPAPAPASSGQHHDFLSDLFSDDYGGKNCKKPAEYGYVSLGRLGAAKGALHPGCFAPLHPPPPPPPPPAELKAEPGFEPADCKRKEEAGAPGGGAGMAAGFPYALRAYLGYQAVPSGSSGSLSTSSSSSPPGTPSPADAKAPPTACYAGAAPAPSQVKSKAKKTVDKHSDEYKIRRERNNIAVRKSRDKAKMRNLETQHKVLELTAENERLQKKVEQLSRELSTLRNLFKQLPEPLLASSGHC
Method in brief: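 Transiently transfected HepG2 (MRTU library, endogenous TF-driven promoters); 24 h dosing; total RNA → oligo(dT) RT → PCR → 6-FAM primer extension → HpaI digest → CE; fit bidirectionally vs DMSO.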

[3] = ATG_AP_1_CIS: Attagene CIS-FACTORIAL HepG2 Assay for human Activator Protein 1 (AP-1) (AID 2282931); conditions: HepG2 Attagene cis-factorial AP-1 reporter mRNA; actives raise or lower the signal
Method in brief: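 Fluorescence of labelled PCR fragments separated by capillary electrophoresis gives reporter mRNA levels. HepG2 with transfected cis-regulated reporter units, 24 h exposure; DMSO serves as baseline for bidirectional curve fits.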

[4] = ATG_AP_2_CIS: Attagene CIS-FACTORIAL HepG2 Assay for human Activator Protein 2 (AP-2) (AID 2282932); conditions: HepG2 AP-2 cis-reporter, Attagene transcription factor profiling; actives raise or lower the signal
Method in brief: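 Read-out: fluorescent reporter mRNA via RT-PCR and capillary electrophoresis, 24 h post-dose in transiently transfected HepG2. Endogenous factors drive cis-promoter reporters; gain or loss of signal fitted bidirectionally against DMSO.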

[5] = ATG_BRE_CIS: Attagene CIS-FACTORIAL HepG2 Assay for human Bone Morphogenetic Protein (BMP) Response Element (BRE) (AID 2282933); conditions: HepG2 BMP response element reporter, Attagene transcription factor profiling; actives raise or lower the signal
Method in brief: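 Fluorescence-labelled reporter cDNA fragments, separated by capillary electrophoresis, gave the signal for this component of a 52-readout multiplex. HepG2 cells were transfected, exposed to chemicals for 24 h, and compared with DMSO using bidirectional fitting.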

[6] = ATG_E_Box_CIS: Attagene CIS-FACTORIAL HepG2 Assay for human Enhancer Box (E-box) (AID 2282936); conditions: HepG2 E-box cis-reporter transcription, actives raise or lower the signal
Method in brief: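 Transiently transfected HepG2, endogenous TF-driven reporters, 24 h dosing. Readout: RT-PCR plus capillary electrophoresis of fluorescent reporter fragments. Gain or loss of signal fitted bidirectionally against DMSO baseline.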

[7] = ATG_M_61_CIS: Attagene CIS-FACTORIAL HepG2 Assay for M61 Transcription Factor (Internal Marker) (AID 2282937); conditions: HepG2 Attagene CIS-FACTORIAL M61 internal marker reporter; actives raise or lower the signal
Method in brief: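 This endpoint serves as an internal background control within a multiplexed HepG2 cis-reporter panel. Cells are exposed for 24 h; reporter mRNA is amplified, fluorescently labelled and sized by capillary electrophoresis, with DMSO as negative control.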

[8] = ATG_EGR_CIS: Attagene CIS-FACTORIAL HepG2 Assay for human Early Growth Response 1 (EGR1) (AID 2282938); conditions: HepG2 Attagene CIS-FACTORIAL EGR reporter mRNA; actives raise or lower the signal
Method in brief: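 HepG2, transient MRTU transfection (cis promoters), 24 h compound. RNA → RT (oligo-dT) → PCR → 6-FAM labelling → HpaI cut → CE fluorescence. Bidirectional fit, DMSO baseline.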

[9] = ATG_Ets_CIS: Attagene CIS-FACTORIAL HepG2 Assay for human Erythroblast Transformation Specific (ETS) (AID 2282941); conditions: HepG2 ETS cis-reporter transcription, actives raise or lower the signal
Method in brief: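 RT-PCR/capillary electrophoresis fluorescence read-out of reporter mRNA; HepG2 transient multi-reporter transfection; 24 h compound exposure; gain or loss of signal fitted bidirectionally relative to DMSO.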

[10] = ATG_FoxO_CIS: Attagene CIS-FACTORIAL HepG2 Assay for human Forkhead box O (FoxO) (AID 2282943); conditions: HepG2 Attagene cis-reporter, FoxO element, mRNA; actives raise or lower the signal
Method in brief: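 Read-out: fluorescence of 6-FAM-labelled reporter cDNA fragments resolved by capillary electrophoresis. Transiently transfected HepG2 cells were dosed for 24 h; activity fitted in both directions relative to DMSO controls.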

[11] = ATG_GATA_CIS: Attagene CIS-FACTORIAL HepG2 Assay for human GATA Binding Protein (AID 2282944); conditions: HepG2 GATA cis-element reporter, Attagene multiplex mRNA; actives raise or lower the signal
Method in brief: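 Cells: HepG2, transiently transfected with cis-regulated reporter transcription units. Exposure: 24 h. Detection: RT-PCR plus capillary electrophoresis of FAM-labeled fragments. Analysis: bidirectional, DMSO as baseline.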

[12] = ATG_M_32_CIS: Attagene CIS-FACTORIAL HepG2 Assay for M32 Transcription Factor (Internal Marker) (AID 2282949); conditions: HepG2 Attagene cis-factorial M32 reporter, mRNA; actives raise or lower the signal;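 further: background control marker of the multiplexed CIS panel rather than a real target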
Method in brief: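 Transient MRTU transfection of HepG2; 24 h compound treatment; TriZol RNA, oligo(dT) RT, reporter PCR, 6-FAM primer extension, HpaI cut, CE. Gain/loss of signal vs DMSO.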

[13] = ATG_M_06_CIS: Attagene CIS-FACTORIAL HepG2 Assay for M06 Transcription Factor (Internal Marker) (AID 2282950); conditions: HepG2 Attagene CIS-FACTORIAL M06 internal marker reporter; actives raise or lower the signal
Method in brief: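 Measured 24 h post-dosing in transiently transfected HepG2 cells, this internal-marker endpoint reports reporter mRNA via RT-PCR with fluorescent primer extension and capillary electrophoresis. DMSO served as negative control and baseline for bidirectional fitting.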

[14] = ATG_MRE_CIS: Attagene CIS-FACTORIAL HepG2 Assay for human Metal Responsive Element (MRE) (AID 2282954); conditions: HepG2 MRE cis-reporter transcription, Attagene multiplex; actives raise or lower the signal
Method in brief: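 RT-PCR/capillary electrophoresis readout of reporter mRNA, 24 h post-dosing, in HepG2 cells transfected with multiplexed cis-regulated reporter constructs. Gain or loss of signal fitted bidirectionally against DMSO baseline.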

[15] = target: Paired box protein Pax-6 (Homo sapiens) (UniProt P26367); experiment: ATG_Pax6_CIS: Attagene CIS-FACTORIAL HepG2 Assay for human Paired Box 6 (PAX6) (AID 2282956); conditions: HepG2 CIS-FACTORIAL PAX6 reporter transcription, RNA readout; actives raise or lower the signal
Paired box protein Pax-6 (Homo sapiens), sequence (P26367 whole entry, looked up): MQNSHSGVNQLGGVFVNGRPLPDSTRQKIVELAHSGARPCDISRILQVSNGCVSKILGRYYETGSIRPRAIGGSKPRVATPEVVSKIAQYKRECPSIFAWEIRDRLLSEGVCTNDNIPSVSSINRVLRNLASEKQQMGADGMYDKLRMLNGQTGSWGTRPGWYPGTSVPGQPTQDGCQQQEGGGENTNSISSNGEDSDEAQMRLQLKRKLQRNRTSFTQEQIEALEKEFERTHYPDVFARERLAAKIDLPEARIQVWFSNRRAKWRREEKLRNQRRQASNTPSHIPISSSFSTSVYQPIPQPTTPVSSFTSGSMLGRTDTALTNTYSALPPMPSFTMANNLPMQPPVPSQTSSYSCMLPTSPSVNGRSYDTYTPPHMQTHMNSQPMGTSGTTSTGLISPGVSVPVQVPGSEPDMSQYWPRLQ
Method in brief: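 Readout: reporter transcript fluorescence after RT-PCR and capillary electrophoresis. Cells: HepG2, transiently transfected with cis-regulated MRTUs. Exposure 24 h. Gain or loss of signal fitted bidirectionally relative to DMSO.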

[16] = ATG_PXRE_CIS: Attagene CIS-FACTORIAL HepG2 Assay for human Pregnane X Receptor Element (PXRE) (AID 2282957); conditions: HepG2 Attagene CIS-FACTORIAL PXRE reporter, mRNA; actives raise or lower the signal
Method in brief: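 Bidirectional activity, baselined to DMSO, derived from reporter mRNA fluorescence (RT-PCR plus capillary electrophoresis) in HepG2 cells bearing cis-promoter reporter units, 24 h exposure.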

[17] = target: Transcription factor Sp1 (Homo sapiens) (UniProt P08047); experiment: ATG_Sp1_CIS: Attagene CIS-FACTORIAL HepG2 Assay for human Specificity Protein 1 (Sp1) (AID 2282961); conditions: HepG2 Sp1 cis-reporter transcription, actives raise or lower the signal
Transcription factor Sp1 (Homo sapiens), sequence (P08047 whole entry, looked up): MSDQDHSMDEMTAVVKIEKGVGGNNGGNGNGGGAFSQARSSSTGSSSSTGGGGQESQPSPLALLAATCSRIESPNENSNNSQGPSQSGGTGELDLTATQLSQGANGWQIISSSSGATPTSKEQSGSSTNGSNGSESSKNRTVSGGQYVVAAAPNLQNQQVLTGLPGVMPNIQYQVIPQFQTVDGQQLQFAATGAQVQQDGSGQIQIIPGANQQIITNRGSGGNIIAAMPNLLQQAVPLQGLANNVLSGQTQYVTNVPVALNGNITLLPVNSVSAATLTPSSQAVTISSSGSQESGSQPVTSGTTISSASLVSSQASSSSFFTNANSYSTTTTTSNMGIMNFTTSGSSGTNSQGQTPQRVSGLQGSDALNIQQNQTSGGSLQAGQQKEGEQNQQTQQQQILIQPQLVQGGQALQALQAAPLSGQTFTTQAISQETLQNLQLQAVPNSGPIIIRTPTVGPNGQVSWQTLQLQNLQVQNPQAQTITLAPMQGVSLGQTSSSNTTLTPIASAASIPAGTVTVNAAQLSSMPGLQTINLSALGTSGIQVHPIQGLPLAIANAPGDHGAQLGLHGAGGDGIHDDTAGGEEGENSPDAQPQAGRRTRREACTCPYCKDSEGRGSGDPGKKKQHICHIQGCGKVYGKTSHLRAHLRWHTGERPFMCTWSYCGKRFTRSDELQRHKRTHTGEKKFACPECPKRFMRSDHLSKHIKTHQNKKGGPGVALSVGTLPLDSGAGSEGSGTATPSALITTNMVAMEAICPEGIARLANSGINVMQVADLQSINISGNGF
Method in brief: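 Measures mRNA induction of an Sp1-linked reporter in HepG2 cells 24 h post-dosing. Multiplexed reporters read by RT-PCR and capillary electrophoresis; DMSO serves as negative control and baseline.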

[18] = ATG_SREBP_CIS: Attagene CIS-FACTORIAL HepG2 Assay for human Sterol Regulatory Element Binding (SREBP) (AID 2282962); conditions: HepG2 Attagene cis-factorial SREBP reporter, mRNA; actives raise or lower the signal
Method in brief: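 Readout: fluorescent reporter-transcript peaks resolved by capillary electrophoresis after RT-PCR. Cells were human HepG2 carrying transfected cis-promoter reporter constructs, dosed for 24 h. Gain or loss of signal was fitted against DMSO controls.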

[19] = target: Signal transducer and activator of transcription 3 (Homo sapiens) (UniProt P40763); experiment: ATG_STAT3_CIS: Attagene CIS-FACTORIAL HepG2 Assay for human Signal Transducer and Activator of Transcription 3 (STAT3) (AID 2282963); conditions: HepG2, Attagene cis-factorial STAT3 reporter transcription; actives raise or lower the signal
Signal transducer and activator of transcription 3 (Homo sapiens), sequence (P40763 whole entry, looked up, the tested form may be a part): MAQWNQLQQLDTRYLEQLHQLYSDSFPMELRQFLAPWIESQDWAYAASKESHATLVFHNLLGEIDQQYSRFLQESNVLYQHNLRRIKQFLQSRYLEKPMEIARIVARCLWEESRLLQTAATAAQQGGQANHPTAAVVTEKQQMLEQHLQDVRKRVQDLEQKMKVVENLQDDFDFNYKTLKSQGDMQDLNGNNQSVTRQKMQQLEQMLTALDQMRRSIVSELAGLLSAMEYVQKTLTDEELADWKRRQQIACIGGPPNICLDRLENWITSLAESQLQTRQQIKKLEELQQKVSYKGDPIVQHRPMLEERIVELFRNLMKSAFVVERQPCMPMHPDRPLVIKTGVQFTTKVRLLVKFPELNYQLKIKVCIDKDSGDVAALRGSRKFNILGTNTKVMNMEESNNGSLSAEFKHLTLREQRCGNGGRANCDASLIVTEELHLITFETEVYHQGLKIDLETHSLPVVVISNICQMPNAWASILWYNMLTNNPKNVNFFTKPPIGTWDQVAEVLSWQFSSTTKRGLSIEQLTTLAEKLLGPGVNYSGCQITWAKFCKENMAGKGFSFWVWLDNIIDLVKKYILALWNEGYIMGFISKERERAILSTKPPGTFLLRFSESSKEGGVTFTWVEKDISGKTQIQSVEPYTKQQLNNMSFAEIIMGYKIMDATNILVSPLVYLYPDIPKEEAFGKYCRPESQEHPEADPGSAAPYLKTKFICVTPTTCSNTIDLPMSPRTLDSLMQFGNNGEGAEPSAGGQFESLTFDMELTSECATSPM
Method in brief: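 Readout: fluorescent reporter mRNA fragments resolved by capillary electrophoresis. Setup: HepG2 transfected with MRTUs reporting endogenous transcription-factor activity, dosed 24 h. Gain or loss of signal fitted bidirectionally against DMSO control.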

[20] = ATG_TAL_CIS: Attagene CIS-FACTORIAL HepG2 Assay for human TAL Basal Promoter (AID 2282966); conditions: HepG2 Attagene cis-factorial TAL promoter reporter; actives raise or lower the signal;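 further: background control endpoint measuring basal TAL promoter reporter mRNA not a specific factor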
Method in brief: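 Human hepatoma HepG2 cells, transfected with promoter-regulated reporter units, were treated 24 h. Reporter transcript levels, measured through RT-PCR and capillary electrophoresis, were fitted for gain or loss relative to DMSO.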

Measured: AC50

CC1=C(CC=O)C(C)(C)CCC1
active: [16] 0.734 µM
inactive: all other assays above

COC(OC)C(C)c1ccccc1 (stereo not given)
active: [16] 27.2 µM
inactive: all other assays above

C=CN1CCCCCC1=O
inactive: all assays above

CN(C)CCC(c1ccc(Cl)cc1)c1ccccn1 (stereo not given)
inactive: all assays above

CCCCn1cc[n+](C)c1
inactive: all assays above

CC(C)n1c(/C=C/[C@@H](O)C[C@@H](O)CC(=O)O)c(-c2ccc(F)cc2)c2ccccc21
active: [16] 3.98 µM | [18] 0.284 µM
inactive: all other assays above

CCCCCCCC#N
inactive: all assays above

CC/C=C/CCO
active: [16] 40.5 µM
inactive: all other assays above

CC(=O)Nc1c(I)c(NC(C)=O)c(I)c(C(=O)O)c1I
inactive: all assays above

c1ccc2c(c1)Oc1ccccc1S2
active: [6] 57.3 µM | [17] 155 µM | [18] 146 µM
inactive: all other assays above

O=[N+]([O-])c1ccc2nc[nH]c2c1
inactive: all assays above

O=C(O)/C=C/C(=O)O
inactive: all assays above

Nc1ccc(S(=O)(=O)Nc2cnc3ccccc3n2)cc1
inactive: all assays above
